Measurements taken from PubChem BioAssay.
Several values for one entry are separate records, joined by “and”; a condition that tells them apart may be missing. Equal values may be shown once. Activity calls are given as the source filed them. Rule as the data show it, unless noted: active = inhibition above about 80%; inactive = the rest.

Legend:
[1] = growth inhibition, single agent or in combination, cell-based, chromothripsis tumors, cisplatin or BGB combos (AID 1671449); settings: LFS_MB_P medulloblastoma cells;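 also: cells exposed for 96 hours; 0% = vehicle DMSO and 100% = killing by high DMSO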
[2] = growth inhibition, single agent and combos, cell-based, chromothripsis tumors, cisplatin or BGB combos (AID 1671450); settings: HDN33 neuroblastoma cells, stronger effect = higher value;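 also: cells exposed to compound for four days; 0% = vehicle DMSO and 100% = cell killing by high DMSO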
[3] = growth inhibition, single agents and combos, ICB984, cell-based, cisplatin or BGB combos, synergistic combos for chromothripsis tumors (AID 1671451; call rule not given here;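 also: cells exposed for 96 hours before readout; 0% = vehicle DMSO and 100% = killing by high DMSO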); settings: ICB984 medulloblastoma cells, drug combinations, stronger effect = higher value
[4] = growth inhibition, single agents and combos, LFS_MB_1R, cell-based, cisplatin or BGB combos, synergistic combos for chromothripsis tumors (AID 1671452); settings: LFS_MB_1R medulloblastoma cells, stronger effect = higher value;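 also: cells exposed for 96 hours before readout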
[5] = growth inhibition, single agents and combos, HTB85, cell-based, BGB or cisplatin IC20 combos, synergistic combos for chromothripsis tumors (AID 1671453); settings: HTB85 osteosarcoma cells, drug combinations, stronger effect = higher value;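 also: cells exposed for 96 hours before readout; 0% = vehicle DMSO and 100% = high DMSO killing control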
[6] = growth inhibition, single agents and combos, CRL2098, cell-based, BGB or cisplatin IC20 combos, synergistic combos for chromothripsis tumors (AID 1671454); settings: CRL2098 osteosarcoma cells, drug combinations, stronger effect = higher value;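 also: cells exposed for 96 h before readout; 0% = vehicle DMSO and 100% = killing by high DMSO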
[7] = growth inhibition, single agents and combos, HD-MB03, cell-based, BGB or cisplatin IC20 combos, synergistic combos for chromothripsis tumors (AID 1671455; in the data active = inhibition above about 83%;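 also: 0% = vehicle DMSO and 100% = high DMSO as cytotoxic control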); settings: HD-MB03 medulloblastoma cells, stronger effect = higher value
[8] = growth inhibition, single agents and combos, UWB1.289, cell-based, BGB or cisplatin combos, synergistic combos for chromothripsis tumors (AID 1671456); settings: UWB1.289 ovarian carcinoma cells, stronger effect = higher value;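 also: cells exposed to compound for four days; 0% = vehicle DMSO and 100% = killing by high DMSO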
[9] = growth inhibition, single agents and combos, LFS_MB_2R, cell-based, cisplatin combos, synergistic combos for chromothripsis tumors (AID 1671457); settings: LFS_MB_2R medulloblastoma cells, stronger effect = higher value;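 also: cells exposed to compound for four days before readout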
[10] = growth inhibition, MDA-MB-436, cell-based, BGB or cisplatin combos, synergistic combos for chromothripsis tumors (AID 1671458; call rule not given here;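 also: cells exposed for 96 hours; 0% = vehicle DMSO and 100% = killing by high DMSO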); settings: MDA-MB-436 breast carcinoma growth inhibition, drug combinations, stronger effect = higher value
[11] = UWB1.289_BRCA1 ovarian cancer growth, cell-based, BGB or cisplatin combinations (AID 1671459); settings: UWB1.289 BRCA1 ovarian carcinoma, drug combinations, stronger effect = higher value
[12] = drug combination toxicity in non-malignant astrocytes – cell-based, BGB or cisplatin IC20 combos, cytotoxicity control for chromothriptic childhood tumor combination screen (AID 1671460); settings: Human astrocytes, viability inhibition, drug combinations, at 0.5 µM, stronger effect = higher value;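 also: cells exposed to compounds for 96 hours before viability readout; 0% = vehicle and 100% = killing control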
[13] = BT084 cell growth, single and combined drugs, ICGC_MB145, cisplatin and BGB IC40 combos (AID 1671461); settings: BT084 medulloblastoma cells, drug combinations, stronger effect = higher value;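 also: cells exposed to drugs for 96 hours; 0% = vehicle DMSO and 100% = high DMSO full killing control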
[14] = RCMB18 cell growth, single agent and combined, cisplatin and BGB IC40 combos (AID 1671462); settings: RCMB18 medulloblastoma cells, stronger effect = higher value;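 also: cells exposed to compound for four days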
[15] = CRL1545 cell growth, single agent and combined, cisplatin and BGB IC20 combos (AID 1671464); settings: CRL1545 osteosarcoma cells, stronger effect = higher value;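 also: cells exposed to compound for 96 hours before readout; 0% = vehicle DMSO and 100% = high DMSO killing control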
[16] = at 0.5 µM, stronger effect = higher value
[17] = measured here: combination with BGB IC20, at 0.005 µM
[18] = measured here: combination with BGB IC40, at 0.005 µM
[19] = measured here: combination with BGB IC40, at 0.05 µM
[20] = measured here: combination with cisplatin, at 0.5 µM, stronger effect = higher value
[21] = measured here: combination with cisplatin, at 5 µM, stronger effect = higher value
[22] = measured here: with BGB IC20 combination, at 0.5 µM
[23] = measured here: with cisplatin IC20 combination, at 0.5 µM
[24] = measured here: 5 uM single agent, at 5 µM
[25] = measured here: combination with cisplatin, at 0.5 µM
[26] = measured here: combination with cisplatin, at 5 µM
[27] = measured here: with BGB IC20, at 0.5 µM
[28] = measured here: with BGB IC20, at 5 µM
[29] = measured here: with cisplatin IC20, at 0.5 µM
[30] = measured here: with cisplatin IC20, at 5 µM
[31] = measured here: combination with BGB at IC20, at 0.5 µM
[32] = measured here: combination with cisplatin at IC20, at 0.5 µM
[33] = measured here: combo with BGB at IC20, at 0.5 µM
[34] = measured here: combo with cisplatin at IC20, at 0.5 µM
[35] = measured here: inhibition with BGB combination, at 0.05 µM
[36] = measured here: inhibition with cisplatin combination, at 0.05 µM
[37] = measured here: BGB combination, at 0.5 µM
[38] = measured here: BGB combination, at 5 µM
[39] = measured here: cisplatin combination, at 0.5 µM
[40] = measured here: cisplatin combination, at 5 µM
[41] = BGB combination, concentration series, at 5 µM
[42] = cisplatin combination, concentration series, at 5 µM
[43] = measured here: combo with BGB IC20
[44] = measured here: combo with cisplatin IC20
[45] = cisplatin combination, at 0.5 µM
[46] = measured here: BGB IC40 combination 0.05 uM, at 0.05 µM

## CC1CNC(=O)NC1=O (stereo not drawn)
[1]; [16]
  inhibition: -30.6% (inactive)
[1]; [17]
  inhibition: -22%
[1]; [18]
  inhibition: -7.63%
[1]; [19]
  inhibition: -15.7%
[1]; [20]
  inhibition: -39.2%
[1]; [21]
  inhibition: -13.3%
[2]; BGB combo, at 5 µM
  inhibition: -40.2%
[2]; at 0.5 µM
  inhibition: -17.3% (inactive)
[2]; cisplatin combo, at 5 µM
  inhibition: -24%
[2]; [22]
  inhibition: -4.75%
[2]; [23]
  inhibition: -15.4%
[2]; single agent, at 5 µM
  inhibition: 2.08%
[3]; BGB IC20 combo, at 0.005 µM
  inhibition: -33.2%
[3]; BGB IC40 combo, at 0.005 µM
  inhibition: -36.3%
[3]; BGB IC40 combo, at 0.05 µM
  inhibition: -20.7%
[3]; at 0.5 µM
  inhibition: -43.5% (inactive)
[3]; cisplatin combo, at 0.05 µM
  inhibition: -20.7%
[3]; cisplatin combo, at 0.5 µM
  inhibition: -62.7%
[3]; cisplatin combo, at 5 µM
  inhibition: -40.7%
[3]; [24]
  inhibition: -37.5%
[4]; at 0.5 µM
  inhibition: -30.6% (inactive)
[4]; [19]
  inhibition: -35.2%
[4]; [25]
  inhibition: 5.53%
[4]; [26]
  inhibition: 23.2%
[5]; at 0.5 µM
  inhibition: -31.7% (inactive)
[5]; [27]
  inhibition: -55.6%
[5]; [28]
  inhibition: -9.18%
[5]; [29]
  inhibition: -36.4%
[5]; [30]
  inhibition: -7.78%
[5]; single agent, at 5 µM
  inhibition: -19.6%
[6]; at 0.5 µM
  inhibition: -81.6% (inactive)
[6]; [31]
  inhibition: -71.8%
[6]; [32]
  inhibition: -130%
[7]; at 0.5 µM
  inhibition: 7.56% (inactive)
[7]; [33]
  inhibition: 12%
[7]; [34]
  inhibition: 16.9%
[8]; at 0.5 µM
  inhibition: -15.4% (inactive)
[8]; [35]
  inhibition: -40%
[8]; [36]
  inhibition: -20.8%
[9]; at 0.5 µM
  inhibition: -25.2% (inactive)
[9]; [25]
  inhibition: -28%
[9]; [26]
  inhibition: -26.8%
[10]; at 0.5 µM
  inhibition: -18.9% (inactive)
[10]; [37]
  inhibition: -18.5%
[10]; [38]
  inhibition: -17.9%
[10]; [39]
  inhibition: -32%
[10]; [40]
  inhibition: -4.6%
[11]; [41]
  inhibition: 1.37%
[11]; at 0.5 µM
  inhibition: -11% (inactive)
[11]; [42]
  inhibition: 10.9%
[12]
  inhibition: 12.2% (inactive)
[12]; [43]
  inhibition: 9.11%
[12]; [44]
  inhibition: 12%
[13]; at 0.5 µM
  inhibition: -12.5% (inactive)
[13]; [45]
  inhibition: -19.5%
[13]; cisplatin combination, at 5 µM
  inhibition: -47.1%
[13]; [46]
  inhibition: -27%
[13]; single agent, at 5 µM
  inhibition: -16.6%
[14]; at 0.5 µM
  inhibition: -12% (inactive)
[14]; cisplatin combo, at 5 µM
  inhibition: -15.1%
[14]; measured here: BGB IC40 combination, at 0.05 µM
  inhibition: -20.6%
[14]; [25]
  inhibition: -13.2%
[14]; single agent, at 5 µM
  inhibition: -49.2%
[15]; at 0.5 µM
  inhibition: -21.8% (inactive)
[15]; [22]
  inhibition: -10.4%
[15]; [23]
  inhibition: -27.5%
[15]; single agent, at 0.05 µM
  inhibition: 3.21%
[15]; single agent, at 5 µM
  inhibition: -10.2%

## CCCCNNC(=O)c1ccc(Br)cc1
[1]; [16]
  inhibition: -28.6% (inactive) and -13.6% (inactive)
[1]; [17]
  inhibition: -3.01% and -23.3%
[1]; [18]
  inhibition: -22.6% and -43.3%
[1]; [19]
  inhibition: -0.924% and -28%
[1]; [20]
  inhibition: -32% and -11.5%
[1]; [21]
  inhibition: -36.2% and 31.8%
[2]; BGB combo, at 5 µM
  inhibition: -6.55% and 1.44%
[2]; at 0.5 µM
  inhibition: 0.02% (inactive) and -19.7% (inactive)
[2]; cisplatin combo, at 5 µM
  inhibition: 13.1% and 50.6%
[2]; [22]
  inhibition: 3.17% and -28.2%
[2]; [23]
  inhibition: -1.75% and -2.85%
[2]; single agent, at 5 µM
  inhibition: 4.48% and -2.92%
[3]; BGB IC20 combo, at 0.005 µM
  inhibition: -0.717% and -27.2%
[3]; BGB IC40 combo, at 0.005 µM
  inhibition: -41.6% and -37.1%
[3]; BGB IC40 combo, at 0.05 µM
  inhibition: -16% and 7.68%
[3]; at 0.5 µM
  inhibition: -18.8% (inactive) and -23.4% (inactive)
[3]; cisplatin combo, at 0.05 µM
  inhibition: -20.6% and 3.05%
[3]; cisplatin combo, at 0.5 µM
  inhibition: -33.8% and -35%
[3]; cisplatin combo, at 5 µM
  inhibition: -37.9% and -23%
[3]; [24]
  inhibition: -7.59% and -16.8%
[4]; at 0.5 µM
  inhibition: -6.14% (inactive) and -24.9% (inactive)
[4]; [19]
  inhibition: -4.43% and -39.3%
[4]; [25]
  inhibition: 15.7% and -27.4%
[4]; [26]
  inhibition: -45.3% and 33.7%
[5]; at 0.5 µM
  inhibition: -6.38% (inactive) and -12% (inactive)
[5]; [27]
  inhibition: -9.67% and -6.58%
[5]; [28]
  inhibition: -16.5% and 39.7%
[5]; [29]
  inhibition: -16.9% and -17.5%
[5]; [30]
  inhibition: -4.96% and 37.1%
[5]; single agent, at 5 µM
  inhibition: 0.402% and 2.14%
[6]; at 0.5 µM
  inhibition: -42.1% (inactive) and -78.1% (inactive)
[6]; [31]
  inhibition: -11% and -84.3%
[6]; [32]
  inhibition: -47% and -80.1%
[7]; at 0.5 µM
  inhibition: -7.76% (inactive) and -11.7% (inactive)
[7]; [33]
  inhibition: -11.6% and -15%
[7]; [34]
  inhibition: -8.41% and -15%
[8]; at 0.5 µM
  inhibition: -8.32% (inactive) and -3.86% (inactive)
[8]; [35]
  inhibition: -23.9% and -19.8%
[8]; [36]
  inhibition: -10.7% and -18.7%
[9]; at 0.5 µM
  inhibition: -9.05% (inactive) and -20.7% (inactive)
[9]; [25]
  inhibition: -22% and -6.47%
[9]; [26]
  inhibition: -14.2% and 13.9%
[10]; at 0.5 µM
  inhibition: -12.3% (inactive) and -16% (inactive)
[10]; [37]
  inhibition: -20.8% and -8.47%
[10]; [38]
  inhibition: -14.9% and -12.9%
[10]; [39]
  inhibition: -6.74% and -30.9%
[10]; [40]
  inhibition: -0.941% and -3.8%
[11]; [41]
  inhibition: 6.4% and 33.8%
[11]; at 0.5 µM
  inhibition: -7.63% (inactive) and -13.8% (inactive)
[11]; [42]
  inhibition: 26% and 52.3%
[12]
  inhibition: 8.76% (inactive) and -0.16% (inactive)
[12]; [43]
  inhibition: 10.6% and 7.19%
[12]; [44]
  inhibition: 16.8% and 11.7%
[13]; at 0.5 µM
  inhibition: -6.87% (inactive) and -6.41% (inactive)
[13]; [45]
  inhibition: -5.88% and 9.41%
[13]; cisplatin combination, at 5 µM
  inhibition: 5.88% and 9.57%
[13]; [46]
  inhibition: -2.71% and -30.8%
[13]; single agent, at 5 µM
  inhibition: 3.58% and 5.96%
[14]; at 0.5 µM
  inhibition: -14.6% (inactive) and -4.43% (inactive)
[14]; cisplatin combo, at 5 µM
  inhibition: -8.38% and 43.4%
